Assay outcomes: PubChem BioAssay, Sanford-Burnham Center for Chemical Genomics
In the library only some 3.9% were active in any assay of this set; here they are far more common.
KKLEB cytotox: cytotoxicity in KKLEB CF airway cells, primary screen, cytotoxicity control for CF NF-kB inhibitor project, cell-based, uHTS, fluorescence assay plates; KKLEB CF airway cells viability, ATPlite luminescence, overnight; active compounds read low; cells stimulated with P. aeruginosa culture filtrate; activity change (cytotoxicity), % at 5 µM; 0.36% of 360,000 active; AID 602141, 2011;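 active = corrected activity change at or below -50% at 5 µM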
TROY NFkB inh: inhibitors of TROY-driven NF-kB signaling, primary screen, Q293 LMP1-TROYcd cells, NF-kB luciferase, uHTS. inhibition, % at 10 µM. 0.98% of 360,000 active. Q293 LMP1-TROYcd NF-kB luciferase reporter, 4 h;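 active = compounds whose plate-normalised and pattern-corrected inhibition of the luciferase reporter signal at the single screening dose is 50% or more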
HIF-2a block: HIF-2a reporter inhibitors, primary screen, luminescence, 786-0 RCC cells; 786-0 RCC cells HIF-2a reporter, luciferase luminescence, overnight; inhibition, % at 18.8 µM; 0.72% of 360,000 active; AID 624352, 2012;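 active = inhibition of the luminescence signal of 40% or more relative to plate controls, in a single-dose primary screen at 18.75 µM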
CF NFkB inh: inhibitors of PAF-induced NF-kB signaling, primary screen, cell-based, GFP fluorescence, uHTS; inhibition, % at 5 µM; 0.86% of 360,000 active; KKLEB NF-kB-GFP reporter, GFP fluorescence overnight; AID 588850, 2011;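 active = at least 50% inhibition at 5 µM, scaled per plate between neutral and stimulator controls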;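 also: PAF is a Pseudomonas aeruginosa culture filtrate used as stimulus; plate controls were PAF-stimulated DMSO wells for no effect and unstimulated DMSO wells for full effect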
TWEAK Fn14 block: inhibitors of TWEAK-Fn14 signaling, primary screen, luciferase reporter cells, uHTS. TWEAK-stimulated Fn14 reporter cells, luciferase luminescence, 8 h. inhibition, % at 10 µM. 2% of 360,000 active. AID 1159606, 2016; in the data active = inhibition above about 50%
Peg3 promoter: Peg3 promoter-driven luciferase inhibitors, primary screen, cell-based, HeLa, luciferase luminescence; HeLa PEG-Prom luciferase reporter, overnight; inhibition, % at 20 µM; 1.7% of 360,000 active; AID 588405, 2011;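 active = inhibition of at least 50% at 20 µM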
* = called active by the depositor; . = no result given.

SMILES	KKLEB cytotox	TROY NFkB inh	HIF-2a block	CF NFkB inh	TWEAK Fn14 block	Peg3 promoter
CCOc1cc(/C=C2\CN(C)C/C(=C\c3ccc(O)c(OCC)c3)C2=O)ccc1O	-9	28	92*	63*	104*	103*
CC(=O)Nc1nc2c(s1)CCc1ccccc1-2	-14	-15	-45	-48	57*	-41
CCN1C(=O)[C@H]2[C@@H](c3ccccc3)N3C(=O)N(c4cccc(F)c4)C(=O)[C@@]3(CC(C)C)[C@H]2C1=O	-8	4	5	11	-3	-7
CN1CCN(/C(=N\S(=O)(=O)c2ccc(F)cc2)c2ccccc2)CC1	3	3	7	1	9	8
COc1ccc(OC)c(/C=C/c2ccc3cccc(O)c3n2)c1	5	-11	-95	-41	-9	83*
Cc1cc(C(=O)COC(=O)c2n[nH]c3ccccc23)c(C)n1CC1CCCO1 (configuration not stated)	-24	60*	-6	2	82*	-73
CCOC(=O)c1c(NC(=O)CSc2nnc(-c3c[nH]c4ccccc34)n2C)sc2c1CCCC2	-22	27	5	6	56*	20
CCN(CC)c1ccc(N=C2C(=O)Nc3ccccc32)cc1	18	28	-21	-6	52*	-17
COc1cccc(N2CC(=O)N(NC(=O)c3sc4nc(C)cc(C)c4c3N)CC2=O)c1	-5	15	10	-31	7	-10
Cc1nc(SCC(=O)NCc2ccco2)c2c(C)c(C)sc2n1	-2	-1	5	-3	-9	8
Cc1cccc(C(=O)NCC(=O)NC(C)CCc2ccccc2)c1 (configuration not stated)	8	1	14	-18	14	15
CCOC(=O)c1ccc(-c2ccc(/C=N/NC(=O)CN(c3ccccc3Br)S(C)(=O)=O)o2)cc1	3	-4	-160	-7	67*	-104
CCCCn1c(-c2ccncc2)nc2c1c(=O)[nH]c(=O)n2CC(C)C	4	.	7	-3	76*	20
O=c1[nH]c(-c2ccccn2)nc2sc(-c3ccccc3)cc12	8	26	-161	19	100*	96*
CC(C)(C)c1cc(N2CCOCC2)n2ncc(-c3ccc(Cl)cc3)c2n1	-6	-21	-104	16	-18	-58
C/C(=N\NC(=O)C(N)=O)c1ccc(OC(F)F)cc1	-6	2	8	-2	-3	6
COc1ccc(-n2c(Cc3cccn3C)nnc2SCC(=O)Nc2ccc(Cl)cc2)cc1	15	15	12	10	50*	4
Cc1ccc(C(=O)Nc2ncc3c(Cl)cccc3n2)cc1	-29	39	-5	-5	82*	-31
Cc1ccccc1-n1ncc2c([N+](=O)[O-])cc([N+](=O)[O-])cc21	-18	51*	-91	6	2	-142
CN1C(=O)[C@H](Cc2ccc([N+](=O)[O-])cc2)NC1=S	10	28	10	21	51*	12
Cc1cc(C(=O)CCl)c(C)n1-c1ccon1	9	-3	-1	58*	0	53*
COc1cc(-c2cc3nc(NCc4cccs4)ccn3n2)cc(OC)c1OC	-1	20	-86	-47	41	9
COc1ccc(N(C)S(=O)(=O)c2cccc(C(=O)Nc3nc4ccccc4[nH]3)c2)cc1	1	29	-42	-8	27	13
O=C(Nc1ccc(-c2nc3ccccc3o2)cc1)c1ccc(N2C(=O)C3C4C=CC(C4)C3C2=O)cc1 (configuration not stated)	-10	57*	-87	18	21	-20
CCOC(=O)C1CCN(c2ccccc2CN2CCN(c3ccccc3OCC)CC2)CC1	-15	3	-29	33	23	92*
SMILES	KKLEB cytotox	TROY NFkB inh	HIF-2a block	CF NFkB inh	TWEAK Fn14 block	Peg3 promoter
CCCCC(CC)CN=C(N)NC(N)=NCCCCCCN=C(N)NC(N)=NCC(CC)CCCC (configuration not stated)	-17	71*	98*	52*	105*	103*
Cc1ccc(NC(=O)COc2cccc(C)c2C)cc1S(=O)(=O)N1CCCCCC1	-6	29	1	39	21	2
Cc1cn([C@H]2C[C@H](O)[C@@H](/C=C/C(=O)NCc3cccc4ccccc34)O2)c(=O)[nH]c1=O	-52*	-1	18	81*	18	9
N/C(=N\OC(=O)c1cccc(Cn2cc(C(F)(F)F)ccc2=O)c1)c1ccc(Cl)cc1	6	-28	-20	-2	6	28
CC(=O)Nc1sc(N/N=C\c2ccccc2Cl)nc1-c1cccs1	10	16	0	-6	67*	-151
COc1ccccc1NC(=O)CSc1nncn1N	-9	-3	14	13	-8	8
N/C(=N\c1nc2ccccc2o1)NC(=O)/C=C/c1ccccc1	4	40	-57	-4	55*	-44
CC(=O)Nc1cc[n+](CC(=O)c2ccc(Cl)cc2)cc1	-3	1	12	1	2	10
O=C(O)c1cc2c(s1)-c1ccccc1CC2	2	8	15	-5	9	-3
N=c1c2c(n(Cc3ccc(Br)cc3)c3c1CCC3)CCCC2	-59*	35	15	45	41	22
C=CCn1cc(-c2ccccc2)cc(C#N)c1=O	-96*	39	12	8	4	1
COc1ccc2nc3cc(Cl)ccc3c(Nc3cc(CN4CCCC4)c(O)c(CN4CCCC4)c3)c2n1	3	-77	14	30	28	97*
Oc1ccc(Cc2ccccc2)c2cccnc12	3	-24	5	0	-26	69*
Cn1c(=O)c(C(=O)NC2CCCCCC2)c(O)c2ccccc21	-7	-26	-158	12	-27	-120
CCCCC/C=C\C/C=C\C/C=C\CCCCC(=O)O	10	-30	-3	-10	9	10
C/C(=C\c1ccc(N)cc1)c1nc2ccccc2[nH]1	-8	-35	-227	-14	-8	-306
CCN1CCN(c2ccc(NC(=O)c3ccccc3F)cc2Cl)CC1	-10	-39	-213	-4	-23	-210
O=c1c2c3nc4ccccc4nc3n(-c3ccc4c(c3)OCCO4)c2ncn1C1CCCC1	-12	7	-1	16	-9	59*
